T cruzi growth-1: T. cruzi intracellular proliferation inhibitors, primary screen, cell-based, beta-gal Tulahuen parasites, NIH3T3 host, luminescence | T. cruzi beta-gal in NIH3T3, GalScreen luminescence, 90 h | inhibition, % at 8.34 µM | actives 5.9% (n = 77,000);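 active = mean inhibition above about 93%, with at least 55% of replicates each passing it, limit read from the data, passing the limit was not always enough; inconclusive = only one of those two conditions holds; inactive = neither condition holds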
C diff growth: C. difficile growth inhibitors, primary screen, HTS; AID 1259249, 2017; growth activity, negative = inhibition, % at 16 µg/mL (by protocol); Clostridium difficile clinical isolate growth, OD600, 24 h; stronger effect = lower value; actives 0.25% (n = 86,000);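 active = mean growth activity at or below -80% and every replicate also at or below -80%; inconclusive = mean at or below -80% but some replicate above -80%; inactive = mean growth activity above -80%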;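 also: 0% = DMSO wells and -100% = levofloxacin 16 µg/mL wells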
Pf Dd2 growth: P. falciparum Dd2 growth inhibitors, primary screen, SYBR Green fluorescence, single dose replicates; 72 h; stronger effect = lower value; activity change, % at 10 µM; actives 2.3% (n = 94,000); in the data active = activity change below about -80%; inconclusive = no clear call, values can overlap the other calls
T cruzi growth-2: T. cruzi intracellular proliferation inhibitors, confirmation, cell-based, NIH3T3 host, beta-gal parasite, luminescence, cherry-pick | shares compounds with T cruzi growth-1 | actives 72% (n = 5,600) | T. cruzi beta-gal in NIH3T3, GalScreen luminescence, 90 h | inhibition, % at 8.35 µM;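 active = mean replicate inhibition above about 95% and at least 55% of replicates individually reaching it, limit read from the data; inconclusive = only one of the two criteria is met; inactive = neither criterion is met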
T cruzi growth-3: inhibitors of intracellular T. cruzi replication, confirmation, NIH3T3 host cells, beta-gal parasites, cherry-pick, set 2; inhibition, % at 2.09 µM; T. cruzi beta-gal in NIH3T3, GalScreen luminescence, 90 h; shares compounds with T cruzi growth-1; actives 21% (n = 5,600);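 active = mean inhibition above about 95%, with at least 55% of replicates also reaching it, limit read from the data; inconclusive = meets just one of the two conditions; inactive = meets neither condition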;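 also: plate controls were neutral control median for no effect and positive control median for full effect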
NIH3T3 tox: cytotoxicity in mouse NIH/3T3 fibroblasts, confirmation, cytotoxicity control for T. cruzi proliferation inhibitor project, cell-based, cherry-pick, single point | shares compounds with T cruzi growth-1 | NIH/3T3 viability, CellTiter-Glo ATP luminescence, 90 h | cytotoxicity (signal decrease), % at 8.35 µM | actives 14% (n = 5,600) | AID 651742, 2012;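 active = mean signal decrease across replicates above about 35% based on untreated-well scatter, with enough replicates individually passing, limit read from the data; inconclusive = no rule stated though some were filed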;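 also: 0% = median of neutral control wells and 100% = median of positive control wells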
3T3 cytotox 2: NIH/3T3 fibroblast cytotoxicity, confirmation, cytotoxicity control, cell-based, cherry-pick, single point, set 2 | shares compounds with T cruzi growth-1 | NIH/3T3 viability, CellTiter-Glo ATP luminescence, 90 h | inhibition, % at 24.9 µM | actives 56% (n = 5,600);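 active = mean loss of cell viability signal at or above a set limit, and enough replicates individually reaching it; inconclusive = meets only the mean limit or only the replicate share; inactive = meets neither condition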;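 also: 0% = median of neutral control wells and 100% = median of positive control wells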
Starred values were filed as active, the others as inactive; ? = inconclusive; . = no result given; ! = a repeat was not active. An excerpt weighted towards active compounds, which were near 6.8% of everything screened.

SMILES	T cruzi growth-1	C diff growth	Pf Dd2 growth	T cruzi growth-2	T cruzi growth-3	NIH3T3 tox	3T3 cytotox 2
Cc1cccc(-c2ccc([C@@H]3[C@@H](CO)N4CCCCN(C(=O)c5cccnc5)C[C@@H]34)cc2)c1	100.1*	-1.8	-6.6	32.3	-7.4	2.0	19.1
CC(=O)N(C)C[C@H]1Oc2ncc(-c3cccnc3)cc2C(=O)N([C@H](C)CO)C[C@@H]1C	17.5	-4.2	25.5	.	.	.	.
C[C@H]1CN([C@@H](C)CO)S(=O)(=O)c2ccc(-c3cccc(F)c3)cc2O[C@@H]1CN(C)S(C)(=O)=O	-46.9	.	15.2	.	.	.	.
COc1ccc2c3c([nH]c2c1)[C@H](CO)N(C)CC31CCN(S(=O)(=O)c2cccc(F)c2)CC1	.	6.8	-60.2	.	.	.	.
O=C(C[C@@H]1CC[C@@H](NC(=O)Cc2cccnc2)[C@@H](CO)O1)Nc1ccccc1	.	-2.6	55.5	.	.	.	.
CCCC#Cc1ccc2c(c1)[C@@H]1[C@@H](CCN1S(=O)(=O)c1ccccc1)[C@@H](CO)N2C	32.4	-18.3	-6.8	.	.	.	.
O=C([C@H]1[C@H](CO)[C@H]2Cn3c(ccc(-c4cccc(F)c4)c3=O)[C@H]2N1Cc1cocn1)N1CCCCC1	?	0.3	-0.2	78.3	-19.6	20.4	24.1*
Cc1ccccc1S(=O)(=O)NCC[C@@H]1CC[C@@H](NC(=O)C2CCCCC2)[C@@H](CO)O1	-52.7	-1.5	5.7	.	.	.	.
C/C=C/c1ccc([C@@H]2[C@@H](CO)N(C(C)=O)[C@@H]2CNC(=O)CC2CC2)cc1	?	-1.7	-10.7	72.7	13.0	10.8	24.2
CO[C@@H](CN(C)S(=O)(=O)c1cn(C)cn1)[C@H](C)CN(C(=O)Nc1ccc(C(F)(F)F)cc1)[C@@H](C)CO	37.8	.	20.9	.	.	.	.
C[C@@H]1CN([C@H](C)CO)C(=O)c2cc(C3=CCCC3)cnc2O[C@H]1CN(C)C(=O)c1cccnc1	-169.9	-1.0	15.5	.	.	.	.
N#C[C@H]1[C@@H](c2ccc(C#Cc3cccc(F)c3)cc2)[C@@H](CO)N1C(=O)C1CCC1	.	-1.6	-41.9	.	.	.	.
C[C@H](CO)N1C[C@H](C)[C@@H](CN(C)S(=O)(=O)c2ccc(Cl)cc2)OCCCC[C@H](C)Oc2ccc(NC(=O)c3ccccc3)cc2C1=O	101.7	6.9	-36.3	.	.	.	.
C[C@@H]1CCCCO[C@@H](CN(C)Cc2ccc(Cl)c(Cl)c2)[C@H](C)CN([C@@H](C)CO)C(=O)c2cc(NC(=O)Nc3ccc4c(c3)OCO4)ccc2O1	103.7	-5.5	-54.8	.	.	.	.
C[C@@H]1CCCCO[C@H](CN(C)CC2CCCCC2)[C@H](C)CN([C@@H](C)CO)C(=O)c2cc(NC(=O)CCCCCC(=O)Nc3ccccc3N)ccc2O1	74.6	-3.2	?	.	.	.	.
C[C@@H]1CCCCO[C@@H](CN(C)S(=O)(=O)c2cn(C)cn2)[C@@H](C)CN([C@H](C)CO)C(=O)c2cc(NS(=O)(=O)c3ccccc3)ccc2O1	-21.4	6.9	27.8	.	.	.	.
Cc1ccc(S(=O)(=O)Nc2ccc3c(c2)C(=O)N([C@H](C)CO)C[C@@H](C)[C@@H](CN(C)C(=O)Nc2ccc(F)cc2)O3)cc1	-32.6	-3.0	-9.4	.	.	.	.
C[C@H](CO)N1C[C@H](C)[C@H](CN(C)CC2CC2)Oc2cc(/C=C/c3ccccc3)ccc2S1(=O)=O	66.1	12.0	-64.5	.	.	.	.
C[C@@H]1CCCCO[C@H](CN(C)C(=O)Nc2ccc(F)cc2)[C@H](C)CN([C@H](C)CO)C(=O)c2cc(NC(=O)Nc3ccc(C(F)(F)F)cc3)ccc2O1	92.6	4.0	-77.0	.	.	.	.
C/C=C/c1ccc2c(c1)O[C@@H](CN(C)C(=O)CN(C)C)[C@H](C)CN([C@@H](C)CO)S2(=O)=O	-13.9	-5.6	-1.2	.	.	.	.
CCc1cnc(N2[C@@H](C#N)[C@@H](c3ccc(C4=CCCC4)cc3)[C@@H]2CO)s1	96.1*	2.2	5.2	104.7*	73.9	23.8	42.2*
